Screens as filed in PubChem.
Rows were chosen to be rich in hits. Some 21% of all compounds tested hit in one or more screens of this group.
Pf growth 96h: P. falciparum growth inhibition at 96 hour, primary screen for plastid delayed-death inhibitors | P. falciparum luciferase reporter growth, 96 h | AID 504834 | Potency, µM (titrated, usually from 28.7 µM), for the others: at the highest dose activity change, negative = inhibition, usual class: inhibitors | hit rate 6.9% among 320,000; also: potency is read from the fitted curve at half-maximal effect; % is scaled to controls: 0 for no effect and ±100 for the full control effect
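96 h incubation, 37 C, 5% CO2, of luciferase-reporter P. falciparum-infected RBCs (2% hematocrit, 0.05% parasitemia final) with test compounds; endpoint luminescence.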
NS1 function inh: influenza NS1 inhibition; hit rate 0.4% among 270,000; Potency, µM (highest dose often 46.1 µM), for inactives: at the top dose activity, positive = more growth; AID 2326; calls by dose curve; also: potency is read from the fitted curve at half-maximal effect; actives are rising curves; nearly all actives have a fitted effect of over 50% in size
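Compounds were scored for reversing the slow growth caused by influenza A NS1 in S. cerevisiae, measured by optical density at 600 nm. Assay medium contained 2% galactose at pH 6.0; NS1-free yeast of the same strain were the positive control.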
Sm TGR block: S. mansoni TGR enzyme inhibition. Q962Y6. purified TGR, DTNB reduction, TNB absorbance 405 nm. Potency, µM (highest dose often 114 µM), for the others: at the highest dose activity change, negative = inhibition, most hits filed as inhibitors. hit rate 3% among 360,000. AID 485364; also: potency is read from the fitted curve at half-maximal effect; % is scaled to controls: 0 for no effect and ±100 for the full control effect; nearly all actives have a fitted effect of over 60% in size
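Kinetic colorimetric format: TGR-catalysed, NADPH-driven DTNB reduction monitored via TNB absorbance. Enzyme dispensed at 20 nM; compound exposure 15 min at room temperature before reaction start.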
Cycloheximide cs: counter-screen hit for Shiga toxin inhibitors, cycloheximide. hit rate 12% among 300,000. max response, %. cell reporter, cycloheximide protein synthesis inhibition counterscreen; in the data active = max response mostly above about 13%, no sharp cut-off; inactive = mostly below about 14%; also: read at 38.3 µM for the half of the compounds with a filed dose; 0% is about no effect
Pf growth 48h: P. falciparum growth inhibition at 48 hours (one generation) | Potency, µM (series often up to 28.7 µM), for inactives: at the highest dose activity change, negative = inhibition, hits mostly inhibitors | hit rate 5.9% among 310,000 | P. falciparum luciferase growth in erythrocytes, 48 h; also: potency is read from the fitted curve at half-maximal effect; % is scaled to controls: 0 for no effect and ±100 for the full control effect
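First compound was added to culture medium, then infected red cells at 0.1% parasitemia and 2% hematocrit (final). After incubation at 37 C under 5% CO2, luciferase detection reagent was dispensed and light output recorded.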
Shiga inhibitor: inhibitors of Shiga toxin in Vero cells. inhibition, % at 38.7 µM. Vero cells, Shiga toxin protein synthesis inhibition reporter. hit rate 9.2% among 290,000; in the data active = inhibition mostly above about 28%, no sharp cut-off; inactive = mostly below about 43%; also: 0% is about no effect
* marks the source's active call; other numbers are inactive results; ? = inconclusive; nt = not tested or not shown; [ ] = dose if it differs, or a comment. Unless noted, calls follow the shape of the dose curve; as a rule, active = well fitted curve in the direction sought with a large enough effect; inconclusive = small, poorly fitted or top-dose-only effect, or another doubt; inactive = no such curve, though single readings can be large; an effect the other way counts as inactive or inconclusive.

SMILES | Pf growth 96h | NS1 function inh | Sm TGR block | Cycloheximide cs | Pf growth 48h | Shiga inhibitor
O=C(CSc1nnc(-c2cccnc2)n1Cc1ccco1)Nc1cccc(O)c1 | 6.8% | 13.1% | -13.6% | -3.2 | 3.0% | -5.6
COc1ccc(/C=C2/C(=O)N(Cc3ccco3)C(=O)N(C(C)C)C2=O)cc1 | -4.6% | 8.7% | -2.2% | -2.2 | 0.2% | -3.8
Cc1ccccc1NC(=O)c1c(C)nn(-c2ccccc2)c1Cl | 66.0% | -4.6% | -9.3% | 37.8* | 87.4% | 68.6*
O=C(O)Cc1ccc(NC(=O)c2ccc(NC(=O)C3CC3)cc2)cc1 | 5.86µM* | 6.6% | 13.7% | -2.0 | -19.1% | -9.6
COc1ccc(OC)c(NC(=O)CC(NC(C)=O)c2ccccc2)c1 (stereo not drawn) | -12.7% | nt | -0.6% | 3.1 | 13.1% | -3.3
O=C(O)Cc1sc(Nc2ccc(F)cc2)nc1-c1cccs1 | 76.2% | nt | -26.2% | 29.6* | 59.3% | 59.8*
O=C(CCC(=O)N1CCSc2ccccc21)NCc1ccccc1 | -24.8% | -2.1% | 2.7% | 0.8 | -1.3% | -4.1
COc1ccc2c(Cl)c(C(=O)N/N=C/c3cccnc3)sc2c1 | 32.7% | 3.5% | 4.2% | 19.9* | ? | 47.1*
COC(=O)c1ccc(CSc2ccc3nnc(-c4ccc(F)cc4)n3n2)o1 | ? | nt | -21.5% | -5.7 | ? | -8.9
COc1ccc(CCNC(=O)Cc2cccs2)cc1OC | 4.5% | -1.1% | 0.0% | 0.4 | 25.2% | 9.7
c1cn2cc(CSC3CCCCC3)nc2s1 | nt | -88.7% | -14.5% | 42.3* | 141.3% | 95.2*
COc1cc(CN2CCN(Cc3ccc(C)cc3)C(CCO)C2)cc(OC)c1O (stereo not drawn) | -17.0% | 5.3% | 6.31µM* | -1.4 | -0.1% | -9.4
Cc1cccc(C)c1OCc1cc(C(=O)N(Cc2c(C)nn(C)c2C)C2CC2)no1 | -5.3% | -6.9% | -4.5% | -1.6 | -24.2% | 1.6
COc1ccc(-c2cc(C(=O)NCc3ccccc3)no2)cc1OC | 14.7% | 10.5% | 2.6% | -3.3 | 18.8% | -2.4
CCOc1ccc(NC(=O)Cn2nnc(-c3ccc(C(N)=O)cc3)n2)cc1S(=O)(=O)N1CCCC1 | 4.0% | nt | -3.3% | nt | 24.7% | nt
O=C1C2C3C=CC(C3)C2C(=O)N1Cc1ccccc1 (stereo not drawn) | nt | -5.9% | -3.4% | -0.7 | -6.0% | -4.6
CC(=O)Nc1ccn(C2CC3OCC(NC(=O)C(NC(=O)OC(C)(C)C)C(C)OCc4ccccc4)C3O2)c(=O)n1 (stereo not drawn) | nt | nt | nt | 4.4 | nt | 31.7
CC(=O)c1ccc(NC(=O)CCCN2C(=O)C(c3ccccc3)Oc3cccnc32)cc1 (stereo not drawn) | ? | -9.5% | 13.9% | 12.5 | ? | -12.7
Cn1nc(-c2ccccc2)c(CO)c1Oc1ccc(F)cc1 | -2.3% | nt | -2.7% | 18.0* | -9.1% | 21.4
COc1cc(-c2nc3ccccn3c2Nc2ccccc2C)ccc1O | nt | nt | -2.0% | nt | nt | nt
OCCCCNCc1ccc(OCc2ccc(Cl)cc2)cc1 | 14.7µM* | -15.3% | 0.7% | -1.9 | ? | 28.9
CN(Cc1cccs1)C(=O)CNC(=O)c1ccco1 | 55.8% | 21.8% | -27.3% | 22.3* | 69.0% | 58.2
O=C(CSc1nnnn1-c1ccc(F)cc1)c1ccc(O)c(O)c1 | ? | nt | -22.2% | 38.0* | -25.1% | 57.6
N#C/C(=C\c1ccc[nH]1)C(=O)Nc1ccccc1Cl | -25.9% | -1.4% | -1.1% | 32.6* | 36.7% | 60.8*
Cc1ncc([N+](=O)[O-])n1CCOC(=O)NC(NCc1ccccc1)C(Cl)(Cl)Cl (stereo not drawn) | 0.329µM* | 9.2% | 5.9% | -1.9 | 8.28µM* | -16.0
SMILES | Pf growth 96h | NS1 function inh | Sm TGR block | Cycloheximide cs | Pf growth 48h | Shiga inhibitor
CCc1ccc(S(=O)(=O)Nc2c(C)nc3nc[nH]n3c2=O)cc1 | 9.8% | 14.6% | 4.3% | -2.6 | 6.0% | 3.9
CCCn1c(-c2ccc[nH]c2=O)nc2ccccc21 | ? | 3.0% | 16.7% | -0.9 | 24.0% | -3.1
CCCOc1ccc(NC(=O)CCC(=O)NC(C)c2ccccc2)cc1 (stereo not drawn) | -30.8% | -9.0% | -0.3% | -1.5 | -6.5% | -6.4
O=C(NCc1ccc(Cl)cc1)C(=O)Nc1cccc(Br)c1 | nt | nt | -7.8% | nt | nt | nt
Cc1ccc(N2C(=O)CSC2c2ccc3c(c2)OCO3)cc1 (stereo not drawn) | nt | 6.3% | -0.4% | -2.0 | -13.9% | -19.2
COc1cc(C(=O)NCCOc2ccc(F)cc2)c(Br)c(OC)c1OC | 3.1% | nt | 5.9% | 2.8 | 14.1%[5.75 µM] | 11.7
Fc1ccc(NC(=S)Nc2cccc3cnccc23)cc1 | ? | nt | 44.7µM* | 17.4* | ? | 32.5
Cc1ccnc2nc(C(=O)NC3=NCCS3)nn12 | ? | -7.5% | 0.4% | 2.6 | 41.6% | 12.2
O=C(N/N=C/c1cccnc1)c1ccc2c(c1)OCO2 | -18.6% | 4.8% | 7.8% | 38.4* | -25.4%[0.00184 µM] | 55.0*
O=C(OCC(=O)c1cccc2ccccc12)c1ccc(CO)cc1 | 148.0% | -54.8% | 16.3% | 41.7* | 140.4% | 77.5*
Cc1ccc(COc2ccsc2C(=O)NN)cc1 | ? | nt | -0.3% | 17.5 | 476.6% | 27.8
CNS(=O)(=O)c1cn(CC(=O)Nc2ccc(C(C)=O)cc2)cc1S(=O)(=O)NC | nt | nt | 9.2% | nt | nt | nt
Cc1cccc(C)c1NC(=O)CN1C(=O)CCSc2ccc(S(=O)(=O)N3CCCC3)cc21 | 11.3% | 7.2% | -20.2% | -4.5 | ? | 17.7
Cc1cccc2sc(NC(=O)c3cc(S(=O)(=O)N(C)C)ccc3N3CCCC3)nc12 | ? | 3.4% | 8.3% | 0.8 | ? | -8.5
N#CC1=C(N)OC2=C(C(=O)CCC2)C1c1cc2c(cc1Cl)OCO2 (stereo not drawn) | 0.0% | 16.0% | -12.0% | -3.0 | 279.9% | -4.9
COc1cccc(N2C(=O)NC(=O)/C(=C/c3ccc4c(c3)Cc3ccccc3-4)C2=O)c1 | -10.3% | nt | ? | 19.2* | 25.0% | 40.2
CN(C)S(=O)(=O)c1ccc(N2CCCC2)c(C(=O)Nc2nc3ccccc3s2)c1 | -12.5% | ? | -0.6% | 14.1 | 17.7% | 47.5*
NS(=O)(=O)c1ccc(Nc2nc(-c3cccc([N+](=O)[O-])c3)cs2)cc1 | ? | nt | 0.3% | 4.9 | -12.5% | 14.4
CN(c1ccccc1)S(=O)(=O)c1cccc(NC(=O)c2cccc(C#N)c2)c1 | ? | nt | -2.5% | nt | 13.1µM* | nt
CCn1c(=O)cc(SCC(=O)NCc2ccc(Cl)cc2)c2ccccc21 | nt | nt | -7.8% | nt | nt | nt
Nc1ccccc1N=Nc1ccccc1N | 414.6% | -52.6% | 22.5% | 44.0* | 292.6% | 51.2*
CSc1ccc(/C=N/NC(=O)C[n+]2ccccc2)cc1 | 37.0% | -2.8% | 1.6% | 0.5 | ? | -2.5
CN(C(=O)c1c(Br)cnn1C)C12CC3CC(CC(C3)C1)C2 | 1.0% | -6.7% | 5.0% | -4.6 | 0.3% | -16.1
CCOc1ccc(NC(=O)CC(Cc2cc(C)cc(C)c2)C(=O)O)cc1 (stereo not drawn) | 155.2% | 8.5% | -1.0% | -8.7 | -15.4% | -6.8
O=C(CNC(=O)c1ccc2c(c1)OCO2)Nc1cccc(Br)c1 | 0.0% | nt | -10.1% | nt | 6.4% | nt
Cc1cccc(-n2c(C)c(-c3ccccc3)[nH]c2=S)c1 | 9.28µM* | -8.4% | -12.0% | 2.8 | ? | 4.4
CC(=O)Oc1cc2c(cc1Cl)C1(CC(c3ccccc3Cl)O2)CC(C)(C)NC(=S)N1 (stereo not drawn) | nt | 26.6% | 0.2% | -2.9 | ? | -12.5
